{
  "source": "PubChem BioAssay AID1566",
  "about": "(Sanford-Burnham Center for Chemical Genomics, 2009)",
  "note": "Screen size: about 290,000 compounds; about 1,800 (0.62%) were called active. Shown is part of a subset that was picked to be rich in actives. Unmarked numbers belong to inactive results. Cut-off read from the data, not from the text of the source: active = inhibition above about 50%; inactive = the rest.",
  "data": [
    {"experiment": "NOD2 signaling inhibitors, cell-based, luminescence, uHTS, HEK293 (AID 1566)", "settings": "HEK293 NOD2/NF-kB luciferase reporter, at 4 µM, hits give high values", "values": [
      {"smiles": "Cc1cc(C)n2nc(SCC(=O)c3ccccc3)nc2n1", "inhibition": "-15.3%"},
      {"smiles": "Cc1nc(SCc2ccc(C(=O)O)cc2)nc2c1CCCC2", "inhibition": "54.6% (active)"},
      {"smiles": "COCCCN1C(=O)C(O)=C(C(=O)c2ccco2)C1c1cccc(Br)c1", "note": "(stereo not given)", "inhibition": "7.1%"},
      {"smiles": "COc1cc(/C=C/C(=O)O)ccc1OCc1ccccc1C#N", "inhibition": "18%"},
      {"smiles": "O=C(NC1=C(NC2CCS(=O)(=O)C2)C(=O)c2ccccc2C1=O)c1ccccc1", "note": "(stereo not given)", "inhibition": "73.2% (active)"},
      {"smiles": "COc1ccc(-c2csc(N3CCC(c4ccccc4)CC3)n2)cc1", "inhibition": "13.7%"},
      {"smiles": "O=C(/C=C/c1ccccc1)NC(=S)NNC(=O)c1cnccn1", "inhibition": "20.5%"},
      {"smiles": "CCC(CC)c1nnc(NC(=O)C2CC(=O)N(C3CCCC3)C2)s1", "note": "(stereo not given)", "inhibition": "8%"},
      {"smiles": "Cc1ccc2oc(/N=C(\\N)NC(=O)C3CC3)nc2c1", "inhibition": "5.6%"},
      {"smiles": "CC(C)(C)n1nnnc1C(c1ccncc1)N1CCN(c2ccc(O)cc2)CC1", "note": "(stereo not given)", "inhibition": "-4.7%"},
      {"smiles": "COc1ccc(C(=O)NNC(=O)C(=O)Nc2ccc(C)c(Cl)c2)cc1", "inhibition": "1.2%"},
      {"smiles": "C=CCn1c(-c2cccn(Cc3cccc(Cl)c3)c2=O)n[nH]c1=S", "inhibition": "12.9%"},
      {"smiles": "Cc1ccc2[nH]c3c(NCc4ccccc4)ncnc3c2c1", "inhibition": "39.4%"},
      {"smiles": "Clc1ccc(/C=C/c2nc(Cl)c(-c3ccc(Cl)cc3)c(Cl)n2)cc1", "inhibition": "15.1%"},
      {"smiles": "Cc1ccc(S(=O)(=O)Nc2ccc(N3CCOCC3)cc2)cc1", "inhibition": "0.3%"},
      {"smiles": "C=C(C)COc1ccc2c(C)c(CC(=O)N3C[C@H]4C[C@@H](C3)c3cccc(=O)n3C4)c(=O)oc2c1C", "inhibition": "51.9% (active)"},
      {"smiles": "CCCCCCN1C=CC(=C2C(=O)c3ccccc3C2=O)C=C1", "inhibition": "-6.6%"},
      {"smiles": "CC[N+](CC)(CCO)CCCN1C(=O)C2CC=C(Cl)CC2C1=O", "note": "(stereo not given)", "inhibition": "1.4%"},
      {"smiles": "Cc1ccc(C(=O)N/C(=C\\c2ccc(-c3ccccc3[N+](=O)[O-])o2)C(=O)NCCCN(C)C)cc1", "inhibition": "49.4%"},
      {"smiles": "COc1ccccc1NC(=O)c1sc2nc(N3CCOCC3)c3c(c2c1N)CCCC3", "inhibition": "50% (active)"},
      {"smiles": "CN(c1ccc2nc3ccccc3c(=O)n2n1)C1CCCCC1", "inhibition": "79% (active)"},
      {"smiles": "COc1ccc(-c2nc(-c3ccccn3)no2)cc1", "inhibition": "84% (active)"},
      {"smiles": "COc1ccc(CC(=O)Nc2ccc(OC)nc2)cc1", "inhibition": "6.1%"},
      {"smiles": "COc1ccc(C)cc1Nc1n[n+](-c2ccccc2)c(-c2ccc(N(C)C)cc2)s1", "inhibition": "8.3%"},
      {"smiles": "O=C(CN1CCN(S(=O)(=O)c2ccc(Cl)cc2)CC1)NC1CCCC1", "inhibition": "-2.2%"},
      {"smiles": "O=C(O)c1cc(N/N=C/c2ccc3c(c2)OCO3)ccc1Cl", "inhibition": "-118%"},
      {"smiles": "COc1ccc(-n2c(C)cc(/C=C3\\SC(=S)NC3=O)c2C)cc1", "inhibition": "-195%"},
      {"smiles": "Cc1noc(C)c1COC(=O)COc1cccc2c1OC(C)(C)C2", "inhibition": "6.1%"},
      {"smiles": "Cc1ccccc1S(=O)(=O)Oc1cccc2c(O)cccc12", "inhibition": "1.5%"},
      {"smiles": "N#Cc1c(-c2ccc(Cl)cc2)cc(-c2ccccc2)nc1SCC(=O)O", "inhibition": "26%"},
      {"smiles": "Cc1cc(C(=O)OCC(=O)Nc2cc(S(=O)(=O)N(C)C)ccc2Cl)c2ccccc2n1", "inhibition": "10.5%"},
      {"smiles": "O=C(OCCCN1CCOCC1)c1ccc(O)c(O)c1", "inhibition": "11.1%"},
      {"smiles": "CCCc1n(CC(O)COCC2CC=CCC2)c2ccccc2[n+]1C", "note": "(stereo not given)", "inhibition": "5.7%"},
      {"smiles": "Nc1nnc(COc2ccccc2)s1", "inhibition": "-4.5%"},
      {"smiles": "COc1ccc(NC(=O)c2ccc3c(c2)NC(=O)CS3)cc1S(=O)(=O)Nc1ccc(Br)cc1", "inhibition": "3.4%"},
      {"smiles": "Clc1ccc(-n2ncc3c(N4CCCCCC4)ncnc32)cc1", "inhibition": "70.6% (active)"},
      {"smiles": "CCOC(=O)c1ccc2c(c1)nc(SCC(=O)c1ccco1)n2CC", "inhibition": "8.2%"},
      {"smiles": "COc1ccccc1C(CNc1ncnc2sc(C)c(C)c12)N(C)C", "note": "(stereo not given)", "inhibition": "18.9%"},
      {"smiles": "CCN1CCN(c2ccc(NC(=O)COc3ccc([N+](=O)[O-])cc3)cc2)CC1", "inhibition": "-32.4%"},
      {"smiles": "O=C(O)COc1ccccc1/C=N/NC(=O)CSc1nc2ccccc2s1", "inhibition": "-0.7%"},
      {"smiles": "O=C1CCCCC1Sc1nnc(-c2ccc3c(c2)OCO3)o1", "note": "(stereo not given)", "inhibition": "71.3% (active)"},
      {"smiles": "COc1ccc(NC(=O)CO/N=C(\\C)c2cccs2)cc1", "inhibition": "-10.2%"},
      {"smiles": "CCCCN(Cc1ccco1)C(=O)c1cc2c(=O)[nH]c3ccc(C)cc3c2s1", "inhibition": "34.9%"},
      {"smiles": "COc1ccc(C(=O)NCc2ccc(-c3nc4ccccc4s3)cc2)cc1OC", "inhibition": "-45.5%"},
      {"smiles": "Cc1ccccc1C(=O)Nc1ccc(N2CCN(C(=O)c3ccco3)CC2)cc1", "inhibition": "3.9%"},
      {"smiles": "Cc1ncc(CO)c(/C=N/Nc2ccc(C(F)(F)F)cn2)c1O", "inhibition": "59.1% (active)"},
      {"smiles": "COc1ccc(-c2nc(C#N)c(N3CCN(c4cccc(Cl)c4)CC3)o2)cc1OC", "inhibition": "0.1%"},
      {"smiles": "C=CCn1c(O)c(C=Nc2ccc(CN3CCCCC3)cc2)c(=O)[nH]c1=S", "inhibition": "25.5%"},
      {"smiles": "CCN1CCN(Cc2ccc(NC(=O)c3cc(NC(=O)C(=O)c4c[nH]c5ccccc45)cc(OC)c3)cc2C(F)(F)F)CC1", "inhibition": "5.4%"},
      {"smiles": "O=[N+]([O-])c1ccc(-c2cnc3ccccc3n2)cc1", "inhibition": "-35.5%"},
      {"smiles": "CSc1ncccc1C(=O)OCC(=O)c1cc(C)n(CC2CCCO2)c1C", "note": "(stereo not given)", "inhibition": "5.9%"},
      {"smiles": "C#CC(=O)N(c1ccc(OC)cc1OC)C(C(=O)NC1CCCC1)c1cccs1", "note": "(stereo not given)", "inhibition": "62% (active)"},
      {"smiles": "CCOc1ccc(S(=O)(=O)Nc2ccc(C(=O)NCC(c3ccccc3)N(C)C)cc2)cc1", "note": "(stereo not given)", "inhibition": "7.3%"},
      {"smiles": "COC(=O)Cc1ccc(NC(=O)c2ccc(C)c(C)c2)cc1", "inhibition": "-48.4%"},
      {"smiles": "CC1CCN(S(=O)(=O)c2ccc(NC(=O)CNC3CCCCC3)cc2)CC1", "inhibition": "-15.2%"},
      {"smiles": "Cc1ccc2nc(NC(=O)CCCc3nc4ccccc4s3)sc2c1", "inhibition": "-14.6%"},
      {"smiles": "CCN(CC)CCCNc1ncnc2ccccc12", "inhibition": "9.5%"},
      {"smiles": "O=C(O)c1cccc(Cn2c(Cl)c(/C=N/Nc3ccccc3)sc2=O)c1", "inhibition": "14.5%"},
      {"smiles": "COc1ccc(/C=N/NC(=O)c2sc(C)nc2C)cc1", "inhibition": "13.6%"},
      {"smiles": "COc1ccc(Nc2cc(Sc3ccc(OC)cc3)ncn2)cc1", "inhibition": "55.2% (active)"},
      {"smiles": "CCC(=O)c1ccccc1OCCN1CCN(Cc2ccccc2)CC1", "inhibition": "2.5%"},
      {"smiles": "Cc1ccc(N=C2C(=O)Nc3ccccc32)cc1", "inhibition": "4%"},
      {"smiles": "COc1ccccc1CNC(=O)c1cn(C)c2ccc(S(=O)(=O)N3CCCCC3)cc2c1=O", "inhibition": "-7.1%"},
      {"smiles": "c1ccc(CCSc2nccn2-c2ccccc2)cc1", "inhibition": "-141%"},
      {"smiles": "COc1ccccc1NC(=O)CSc1n[nH]c(-c2cccnc2)n1", "inhibition": "8.6%"}
    ]}
  ]
}
